In PubChem BioAssay AID1117319 (Southern Research Institute, 2015):
“And” between values parts separate entries of the source, which are not always exact repeats. Equal values may be shown once. Screen size: about 260,000 compounds; about 1,500 (0.58%) were called active. Another 5% or so got no clear call; they are omitted.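 The calls were made as follows: active = inhibition above a set limit at one or more doses, reproduced on every date tested; inconclusive = results disagree between test dates, or hit never tested in dose response; inactive = the rest.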 Only a sample is shown. Measured potencies and affinities stand elsewhere.

Molecular target: Virion infectivity factor (Human immunodeficiency virus type 1 group M subtype B (isolate BH10)) + Virion infectivity factor (Human immunodeficiency virus type 1 group M subtype B (isolate BRU/LAI)) + Virion infectivity factor (Human immunodeficiency virus type 1 group M subtype B (isolate PCV12)) + Virion infectivity factor (Human immunodeficiency virus type 1 group M subtype B (isolate HXB2)) + DNA dC->dU-editing enzyme APOBEC-3G (Homo sapiens) (UniProt P69720+P69721+P69722+P69723+Q9HC16)
Test: inhibitors of Vif binding to APOBEC3G peptide, primary screen, biochemical, TR-FRET, GST-Vif 1-94, biotin-A3G peptide, dose response retest (AID 1117319);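 also: Vif residues 1-94 fused to GST binding biotinylated APOBEC3G peptide 110-148; 0% = full assay without inhibitor and 100% = GST in place of GST-Vif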
Details: active compounds read high

inhibition, inactive:
Cc1ccnc(NS(=O)(=O)c2cc([N+](=O)[O-])ccc2C)c1 -2.19%
COc1ccc(/C=C2\N=C(c3ccccc3Cl)NC2=O)cc1 3.99%
O=c1/c(=C/c2ccco2)sc2n1CN(c1cccc(Br)c1)CN=2 32.9%
Brc1cccc(-c2nnco2)c1 -2.5%
Cc1ccc(C2=N/C(=C\c3ccc(F)cc3)C(=O)N2)cc1 -3.34%
O=C(CCc1nc2ccccc2c(=O)[nH]1)OCc1ccc(-c2ccccc2)cc1 -13.5%
CCc1ccc2c(c1)C(=O)CCC2 -0.54%
O=C(CN1CCCCC1)NCCNC(=O)CN1CCCCC1 -5.6%
Cc1ccc2c(c1)c1c3n2CCN(C(=O)CN2CCN(C)CC2)C3CCC1 (configuration not stated) -1.2%
Cc1ccc2c(c1)c1c3n2CCN(C(=O)C2CC2)C3CCC1 (configuration not stated) 14.1%
COC(=O)c1ccc2c(c1)SC1=C(CCCC1=O)N2 20.1%
CNCc1ccccc1OCc1ccc(F)cc1 -4.9%
CCC(C)[C@@H](C(=O)Nc1ccc(OC)c(OC)c1)N1Cc2ccccc2C1=O (some centres not stated) 3.88%
CC(C(=O)Nc1ccc2c(c1)OCCO2)N1Cc2ccccc2C1=O (configuration not stated) 7.84%
N#C/C(C(N)=O)=C1/CCc2ccccc2N1 -2.65%
N#CC(C(N)=O)=C1CCC2(CC1)OCCCCO2 3.27%
C[C@@H]1CCCCO[C@H](CN(C)Cc2ccc(C(F)(F)F)cc2)[C@@H](C)CN([C@H](C)CO)C(=O)c2cc(NS(=O)(=O)c3cn(C)cn3)ccc2O1 -0.57%
Cc1noc(C)c1S(=O)(=O)Nc1ccc2c(c1)C(=O)N([C@@H](C)CO)C[C@@H](C)[C@@H](CN(C)CC1CCCCC1)OCCCC[C@@H](C)O2 2.32%
CCOC(=O)c1c(C)nc(C)c(C(=O)OCC)c1-c1cccc(N)c1 -1.65%
CC(C)n1c(SCC(=O)Nc2nc3ccccc3s2)nc2c1c(=O)n(C)c(=O)n2C 10.6%
NS(=O)(=O)c1cc(Br)c2c(c1)S(=O)(=O)NCN2 -0.53%
CCOC(=O)N1CCC(N(CCN(C)C)C(=S)Nc2cccc(Cl)c2C)CC1 -1.98%
O=C1NN(c2ccccc2)C(=O)/C1=C/c1ccc(-c2ccc(Cl)c(C(=O)O)c2)o1 -2.97%
Cc1ccc(N2NC(=O)/C(=C/c3ccc(-c4ccc(Cl)c(C(=O)O)c4)o3)C2=O)cc1 0.99%
CCOc1ccc2[nH]c(=O)c(CN(CCO)C(=O)c3ccc(OC)c(OC)c3)cc2c1 -0.38%
CCN(C(=O)COC(=O)c1cnc(C)cn1)c1c(N)n(Cc2ccccc2)c(=O)[nH]c1=O 2.12%
O=c1cc(-c2ccc(O)c(O)c2)oc2cc(O)cc(O)c12 15.6%
COc1c(O)cc2oc(-c3ccc(O)cc3)cc(=O)c2c1O 19.4%
O=c1cc(-c2ccc(O)cc2)oc2cc(O[C@@H]3O[C@H](CO)[C@@H](O)[C@H](O)[C@H]3O[C@@H]3OC[C@](O)(CO)[C@H]3O)cc(O)c12 6.15%
O=c1cc(-c2ccc(O)c(O)c2)oc2ccc3ccccc3c12 10.7%
COc1ccc(CNC(=O)CCC(=O)N2CCN(S(=O)(=O)c3cc([N+](=O)[O-])ccc3C)CC2)cc1 -6.42%
CN(C)c1ncc(/C=C2/C(=O)NC(=S)N(C3CCCCC3)C2=O)cn1 1.75%
CCOc1ccc(CCNS(=O)(=O)c2ccc3c(c2)oc(=O)n3C)cc1OCC 13.6%
c1ccc(CN2CCc3[nH]c4ccccc4c3C2)cc1 -5.69%
CC(C)CC(=O)N1CCN(C(=O)c2cccc(F)c2)CC1 -7.36%
COc1ccc(OCC(O)CN(C)C(=O)/C=C/c2cccc([N+](=O)[O-])c2)cc1 (configuration not stated) -4.1%
O=c1oc(/C=C/c2ccccc2)nc2sc3c(c12)CCC3 70.5%
COc1ccc(/C=C/c2nc3sc4c(c3c(=O)o2)CCC4)cc1 -1.87%
CCc1ccccc1OCC(=O)OCC(=O)N1CC(=O)Nc2ccccc21 -5.84%
CS(=O)(=O)N(CC(=O)NCc1ccc2c(c1)OCO2)C1CCCCC1 -13.6%
CCN(CC)c1ccc(/C=N/N2C(=O)c3ccccc3C2=O)c(O)c1 19.7%
Oc1cccc(/C=N/N2CCCCC2)c1O -5.32%
COc1cccc(/C=N/N2CCOCC2)c1O 2.44%
CCN(CC)c1ccc(/C=N/N2CCOCC2)c(O)c1 -1.22%
O=C1c2ccccc2C(=O)N1/N=C/c1ccc(O)c(O)c1 29.1%
Oc1ccccc1C=NN1CCCCCC1 -3.73%
CCC(=O)C1CCCN(C(=O)CCc2nnc(C3(c4ccc(Cl)cc4)CCC3)o2)C1 (configuration not stated) 8.39%
CCC(C)(C(=O)NC1CCCC1)N(C(=O)c1ccccn1)c1ccc(C)cc1 (configuration not stated) 5.82%
CC(=O)Nc1cccc(C(=O)OCC(=O)NNC(=O)c2cccs2)c1 -1.93%
Cc1ccc(C2(C)NC(=O)N(CC(=O)Nc3nc(-c4ccccn4)cs3)C2=O)cc1 (configuration not stated) 0.48%
COc1ccccc1OCC(=O)NCC(C)NC(=O)COc1ccccc1OC (configuration not stated) 5.26%
COc1ccc(-c2cn(-c3ccc(C)cc3)c(=O)n2CC(=O)Nc2cccc(F)c2)cc1 7.83%
CCOc1cccc2sc(N(CCCN(C)C)C(=O)Cc3ccccc3)nc12 3.08%
CCc1c(C)sc(NC(=O)OC)c1C(=O)N1CCOCC1 -5.04%
CCc1c(C)sc(NC(=O)OC)c1C(N)=O -10.3%
OC(COCc1ccccc1)CN1CCCC1 (configuration not stated) 1.73%
COc1ccc2oc(C(=O)c3ccccc3)c(NC(=O)CN3CCN(C)CC3)c2c1 1.78% and 5.75%
